{"source": "PubChem BioAssay (NCATS)", "note": "Values joined by “and” are separate entries in the source; they are usually repeats but may differ in a detail not shown here. Equal entries are not always repeated. Inconclusive results are not listed. Some compounds were tested as several samples or in several runs, with calls that do not always agree. Active and inactive are the calls of the source. The call rests on the fitted dose curve; in most records, active means well fitted curve in the direction sought with a large enough effect; inconclusive means small, poorly fitted or top-dose-only effect, or another doubt; inactive means no such curve, though single readings can be large; an effect the other way counts as inactive or inconclusive. Potency means the concentration at half of the fitted maximal effect.", "data": [{"test": "Viability qHTS for spleen associated tyrosine kinase inhibitor (SYKi) drug resistant MV4-11 cells (AID 1963824); further: nearly all actives have a fitted effect of over 35% in size", "details": "SYKi-resistant MV4-11 viability, CellTiter-Glo, 72 h; series mostly up to 45 µM; viability, % of control: at the top concentration", "outline": "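SYK inhibitor-resistant MV4-11 AML cells, 500 per well, added to predispensed compounds and incubated 72 hr at 37 C, 5% CO2. Viability measured by CellTiter-Glo luminescence after 10 min at room temperature.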", "values": [{"smiles": "CN(C(=O)c1c(O)c2ccccc2n(C)c1=O)c1ccccc1", "Potency": "11.9 µM (active) and inactive"}, {"smiles": "Cc1ccc2c(Cl)cc(Cl)c(O)c2n1", "viability, % of control": "94.6% (inactive)"}, {"smiles": "O=C1[C@H](CC[C@H](O)c2ccc(F)cc2)[C@@H](c2ccc(O)cc2)N1c1ccc(F)cc1", "Potency": "14.6 µM (active) and 20.9 µM (active)"}, {"smiles": "O=C(CCCCCCC(=O)N/N=C/c1ccc(N(c2ccccc2)c2ccccc2)cc1)NO", "Potency": "4.17 µM (active)"}, {"smiles": "CCCCCN(CCCCC)C(=O)C(CCC(=O)O)NC(=O)c1ccc(Cl)c(Cl)c1", "note": "(stereo not given)", "viability, % of control": "56.4% (inactive)"}]}, {"test": "Cellular viability qHTS for adrenocortical cancer (ACC) cell line SW-13 (AID 1963989); further: nearly all actives have a fitted effect of over 65% in size;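 on activity (max response): cells grown in serum-free medium with ITS supplement; on the % scale 0 is the no-effect control and ±100 the full control effect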", "details": "SW-13 ACC cells viability, CellTiter-Glo, 48 h; activity (max response): stronger effect = lower value", "outline": "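IC50 and maximal-response values come from four-parameter logistic fits of titration data. SW-13 cells in serum-free medium received compounds (up to 46 uM final) for 48 h before CellTiter-Glo luminescence.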", "values": [{"smiles": "Cc1cc(OCCCc2c3n(c4c(-c5c(C)nn(C)c5C)c(Cl)ccc24)[C@H](C)CN(c2cn(C)c4ccc(C(=O)O)cc24)C3=O)cc(C)c1Cl", "Potency": "2 µM (active)"}, {"smiles": "CCN1CCN(c2cc(-c3ccc(F)cc3)c3c(n2)CCCCCC3)CC1", "activity (max response)": "-1.29% (inactive)"}, {"smiles": "CCOC(=O)[C@H](CCc1ccccc1)N[C@@H](C)C(=O)N1[C@H](C(=O)O)C[C@@H]2CCC[C@@H]21", "activity (max response)": "3.72% (inactive) and 7.5% (inactive)"}, {"smiles": "Brc1c(NC2=NCCN2)ccc2nccnc12", "activity (max response)": "-5.06% (inactive)"}, {"smiles": "CC(=O)N[C@H]1[C@H](O[C@@H]2c3ccc(c(Cl)c3)Oc3cc4cc(c3O[C@@H]3O[C@H](CO)[C@@H](O)[C@H](O)[C@H]3NC(=O)CCCCCCCC(C)C)Oc3ccc(cc3Cl)C[C@H]3NC(=O)[C@H](N)c5ccc(O)c(c5)Oc5cc(O)cc(c5)[C@H](NC3=O)C(=O)N[C@H]4C(=O)N[C@H]3C(=O)N[C@@H]2C(=O)N[C@@H](C(=O)O)c2cc(O)cc(O[C@H]4O[C@H](CO)[C@@H](O)[C@H](O)[C@@H]4O)c2-c2cc3ccc2O)O[C@H](CO)[C@@H](O)[C@@H]1O", "activity (max response)": "11.6% (inactive)"}]}]}
